Vaccinia pol inh – blocks vaccinia virus processive DNA synthesis | hit rate 0.94% among 46,000 | in vitro processive DNA synthesis, absorbance read-out; hits give low values | AID 493162 | normalized absorbance, % (concentration not given with the values); in the data active = normalized absorbance mostly below about 85%, no sharp cut-off; inactive = mostly above about 86%
The depositor's hits bear a star. Many of the other results were omitted from the sample, so hits are more common in it than they were.

SMILES	Vaccinia pol inh
O=C(/C=C/c1ccco1)C1(O)CCCCC1	91
COC(=O)c1ccc2nc(NC(=O)C(C)C)sc2c1	101
C=C1C(C(=O)NCc2ccco2)C1C(=O)NCc1ccco1 (configuration not stated)	56*
CCS(=O)(=O)N1CCN=C1SCc1ccccc1C	78*
COc1ccc2cc3cc(C(=O)NCCN4CCN(c5ccccc5F)CC4)oc3nc2c1	96
CCNc1nc(SCC(=O)NC(=O)NCc2ccccc2)nc2sc3c(c12)CCN(C)C3	94
CCSC1=C(C#N)C(=O)NC(/C=C/c2ccccc2)S1 (configuration not stated)	108
CCc1cccc2c(=O)c(CN(C)C)c(C)[nH]c12	83
O=C(CSC1=NCCN1)NC(c1ccccc1)c1ccccc1	90
CCN(Cc1ccccc1)c1ccc(/C=N/n2cnnc2)cc1	104
FC(F)(F)c1cccc(CSc2ccc3nnc(Cl)n3n2)c1	89
N#Cc1ccc(COC(=O)c2ccco2)cc1	100
Fc1ccc2nc(Nc3nc4ccc(F)cc4s3)sc2c1	96
N#CC(C#N)=C(Nc1ccccc1Cl)SCc1cccc(F)c1	26*
Nc1nc(C(=O)Nc2ccccc2)c(-c2ccccc2)s1	103
NC(=O)c1ccc(NC(=O)c2cn(-c3ccccc3)nc2-c2cccs2)cc1	104
CC1CCc2[nH]c3ccc(C(=O)O)cc3c2C1 (configuration not stated)	100
O=C(O)c1ccc2c(c1)NC(=O)C(CSCc1ccccc1Cl)N2 (configuration not stated)	39*
CC(C)Cn1c2ccccc2c2nc3ccccc3nc21	99
Cc1nc2cc(C(=O)O)ccc2n1-c1ccc(Br)cc1	85
c1ccc(-c2cc3c(N4CCc5ccccc54)ncnc3s2)cc1	102
Clc1ccc2oc(-c3ccccc3)cc(=NCCCN3CCOCC3)c2c1	44*
Nc1c(C(=O)c2ccc(Br)cc2)sc2nc(-c3cccs3)ccc12	97
O=C1CC(C(=O)NCc2ccc(F)cc2)C2=C(CCCC2=O)N1 (configuration not stated)	96
CCN(CC)CC(O)Cn1c2c(c3cc(C)ccc31)CCCC2 (configuration not stated)	92
SMILES	Vaccinia pol inh
CCOC(=O)c1c(C)oc2c1c(C=NCc1cccnc1)c(O)c1ccccc12	98
CCn1c(=O)c2cc(C(=O)NCC3CCCO3)sc2c2ccccc21 (configuration not stated)	105
O=C(CNC(=O)c1ccc(Cl)cc1)c1ccc(Cl)cc1	103
Cc1cccc2sc(NN)nc12	61*
CSc1ncccc1C(=O)NCc1ccc(F)cc1	107
N=C1S/C(=C/c2ccco2)C(=O)N1c1nccs1	52*
CCc1ccc2c(c1)c1nc3ccccc3nc1n2CC	100
CCOC(=O)CSc1nc(C2CC2)cc(-c2ccccc2)c1C#N	99
CC(=O)Oc1c(Sc2ccccc2)c(C)nn1C(C)(C)C	83*
CN(CC(O)Cn1c2ccccc2c2ccccc21)S(C)(=O)=O (configuration not stated)	109
CCN(CC)c1ccc(NC(=O)CSc2cccc[n+]2[O-])cc1	102
O=C1NC(=O)N(c2ccccc2)C(=O)/C1=C/c1ccco1	100
Nc1cc(C(F)(F)F)ccc1NCCC(=O)O	99
CN(C)c1ccc(C2NCC(CSc3nc(-c4cccs4)cc(C(F)(F)F)c3C#N)O2)cc1 (configuration not stated)	94
CC(=C/C(=O)O)/C=C/c1ccccc1	101
C[n+]1cc2c3c(ccc2c2ccc4cc5c(cc4c21)OCO5)OCO3	93
CCOc1ccc(NC2=NCCC2)cc1	93
CSc1nc2c(c(-c3ccccc3)c1C#N)C(=O)CC(C)(C)C2	107
CC(C(=O)O)N1C(=O)/C(=C/c2cccc3ccccc23)SC1=S (configuration not stated)	85
Oc1c(C(O)(C(F)(F)F)C(F)(F)F)ccc2cccnc12	100
C[C@@]1(CO)[C@H](O)CC[C@@]2(C)[C@H]1CC[C@H]1C[C@@H]3C[C@@]12CC[C@]3(O)CO	15*
CN(C)/C=C/C(=N)SCc1c(F)cccc1Cl	75*
O=C(CSCc1ccco1)c1cc2ccccc2o1	100
Cc1ccc(C)n1-c1ccc(Oc2ccc(Br)cc2)cc1	100
CCN(CC)c1nc(C)nc2sc(C(=O)N3CCCCCC3)c(C)c12	99
SMILES	Vaccinia pol inh
c1ccc(C2NCCS2)cc1 (configuration not stated)	101
O=C(Nc1ncn[nH]1)c1ccccc1O	94
CC(C)CCNC(=O)c1ccc2c(=O)n3c(nc2c1)CCCCC3	100
CN(C)CCCNc1c2c(nc3ccccc13)CCC2	27*
COc1cc2c(cc1OC)CN(C(=O)c1ccco1)CC2	102
Cc1ccc(C(=O)c2cccs2)s1	99
O=C(O)c1cc(-c2cccs2)nc2ccc(Br)cc12	34*
COc1ccc2cc3[n+](cc2c1OC)CCc1cc2c(cc1-3)OCO2	82*
CC1CN=C(Nc2ccc(C(C)C)cc2)S1 (configuration not stated)	98
O=C(c1cc2c(=O)[nH]c3ccccc3c2s1)N1CCCC1	97
c1c2c(cc3sc(N4CCOCC4)nc13)OCCO2	98
Cc1ccc(/C=C2/SC(=O)NC2=S)o1	75*
CCCS(=O)(=O)NCCc1cc2ccc(C)c(C)c2[nH]c1=O	98
COc1ccc(C2CC(=O)C3=C(C2)NC(=O)CC3c2ccccc2)cc1 (configuration not stated)	105
COc1ccc(OC)c(C2N(Cc3ccccc3C)CCN2Cc2ccccc2F)c1 (configuration not stated)	75
CS(=O)(=O)N1CCN=C1SCc1ccc(Cl)c(Cl)c1	56*
CC(=O)Nc1nc(C2CC2)cc(-c2ccccc2)c1C#N	85*
Cn1c(-c2ccco2)[n+](C)c2ccccc21	98
c1ccc(-c2nc(NCc3cccnc3)c3ccccc3n2)cc1	102
Cn1c(C(=O)NCCc2ccc(Cl)cc2)cc2c(=O)n(C)c3ccccc3c21	100
COc1ccc(C(=O)Cn2c(SC)nc3ccccc32)cc1	98
COc1ccc(C2C3=C(CCCC3=O)Nc3nc4ccccc4n32)cc1 (configuration not stated)	106
CN(Cc1ccccc1)C(=O)CNc1ccc(Br)cc1	102
O=C(Nc1cccc(C(F)(F)F)c1)c1cc(-c2ccccc2)n[nH]1	106
COC(=O)c1c(N)sc2c1C(C(=O)OC)CC2 (configuration not stated)	92
SMILES	Vaccinia pol inh
Cc1cccc2nc(CSC(=S)NCC3CCCO3)cn12 (configuration not stated)	110
CC1=C(/C=C/C(C)=C/C=C/C(C)=C/C(=O)Nc2ccc(O)cc2)C(C)(C)CCC1	97
COC(=O)CSC1=C(C#N)C(=O)NC(/C=C/c2ccccc2)S1 (configuration not stated)	94
O=C1/C(=C/C2CCCO2)CC/C1=C\C1CCCO1 (configuration not stated)	14*
O=C(O)C(Cc1cnc[nH]1)N1C(=O)c2ccccc2C1=O (configuration not stated)	98
CCn1c(=O)cc(SCC(=O)NCc2cccs2)c2ccccc21	101
CCCN(CCC)c1cccc(C(=O)O)n1	86
Oc1ccccc1C=Nc1ccc(-c2nc3ccccc3s2)cc1	100
O=C(Cn1cnc(S(=O)(=O)N2CCCC2)c1)NC1CCN(Cc2ccccc2)CC1	110
O=C1NN=C(c2cc3ccccc3oc2=O)CC(c2ccco2)N1 (configuration not stated)	100
COC(=O)C1=C(O)/C(=C\c2ccccc2OC)N=C1C	100
CN(C(=O)c1cc(-c2cccs2)nc2ccccc12)c1ccccc1	107
CCn1c(=O)c(-c2[nH][nH]c(=O)c2/C=N/c2nccs2)c(O)c2ccccc21	93
COC(=O)c1ccc(Nc2cc(C)nc3ccccc23)cc1	99
NNc1nc2ccccc2s1	78*
CCN1C=C/C(=C\c2cc[n+](CC)c3ccccc23)c2ccccc21	65*
Cc1ccc(OCc2nn(CN3CCC4(CC3)OCCO4)c(=S)n2C)cc1C	96
O=C(O)CCC(=O)Nc1cccc(-c2nc3ccccc3[nH]2)c1	99
C=C(NCc1ccco1)c1ccc(Cl)cc1	104
COc1ccc2nc(SC(=O)c3ccccc3)nc(C)c2c1	100
